# Laboratory results taken from PubChem BioAssay (EPA / NIEHS).
# Records with an inconclusive call do not appear. The source made the active and inactive calls. How the source made its calls: active means hit-call score of the fitted dose curve at least 0.9, where 1 is the maximum; inconclusive means response in the unintended direction; inactive means score below 0.9.
# Columns and labels:
# [1] = target: rat Acetylcholinesterase (AChE), Ache (gene 83817) (UniProt P37136); assay: NVS_ENZ_rAChE: NovaScreen (NVS) Enzymatic Assay for rat Acetylcholinesterase (AChE) (AID 2283233)
# In short: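 Compounds first screened at 25 uM in duplicate, then those passing threshold tested in concentration series up to 50 uM, against AChE from rat brain membranes. Enzyme activity read by absorbance at 0.33 h; inhibition scored versus DMSO.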
# [2] = target: human Protein Tyrosine Phosphatase Receptor Type C (PTPRC), PTPRC (gene 5788) (UniProt P08575); assay: NVS_ENZ_hPTPRC: NovaScreen (NVS) Enzymatic Assay for human Protein Tyrosine Phosphatase Receptor Type C (PTPRC) (AID 2283212)
# In short: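 Absorbance-based phosphatase activity of human PTPRC protein extracted from yeast was measured 1 h post-dosing. Compounds first tested at 25 uM in duplicate, then those passing threshold in singleton concentration series to 50 uM.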
# [3] = target: rat Adenylate Cyclase, Forskolin Stimulated, Adcy5 (gene 64532) (UniProt Q04400); assay: NVS_ENZ_rACFSKBinding: NovaScreen (NVS) Enzymatic Assay for rat Adenylate Cyclase, Forskolin Stimulated (AID 2283232)
# In short: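 Chemicals were first tested at 25 uM in duplicate, then hits run as concentration series with top concentration 50 uM. Enzyme source was rat forebrain membranes; radiometric filter read-out after 1 h, referenced to DMSO.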
# [4] = target: Norway rat Vesicular Monoamine Transporter (VMAT2), neurotransmitter transporter, Slc18a2 (gene 25549) (UniProt Q01827); assay: NVS_TR_rVMAT2: NovaScreen (NVS) Transporter Assay for Norway rat Vesicular Monoamine Transporter (VMAT2), neurotransmitter transporter (AID 2283376);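 further: actives lower the bound radioligand signal below the DMSO level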
# In short: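 Using rat forebrain membranes, specific radioligand binding to VMAT2 was measured by filtration and scintillation counting after 1 hour. Chemicals screened at 25 uM in duplicate, actives retested in concentration series, DMSO baseline.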
# [5] = tested on: rat Monoamine Oxidase, MAO-A, Peripheral (MAOAP), gene 29253; assay: NVS_ENZ_rMAOAP: NovaScreen (NVS) Enzymatic Assay for rat Monoamine Oxidase, MAO-A, Peripheral (MAOAP) (AID 2283237)
# In short: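 Scintillation counting tracked MAO-A activity in a cell-free rat liver mitochondrial membrane prep, read 1.17 hours after compound addition. Single-point duplicate testing at 25 uM preceded concentration-response follow-up; activity was fitted relative to DMSO.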
# [6] = tested on: rat Monoamine Oxidase, MAO-A, Central (MAOAC), gene 29253; assay: NVS_ENZ_rMAOAC: NovaScreen (NVS) Enzymatic Assay for rat Monoamine Oxidase, MAO-A, Central (MAOAC) (AID 2283243);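 further: potency refers to inhibition seen as signal drop below DMSO baseline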
# In short: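 Scintillation read-out of MAO-A activity in rat brain lysate, 1.5 h post-dosing. Primary single-concentration screen: 25 uM, duplicate; actives re-tested in concentration series. DMSO = negative control/baseline.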
# [7] = target: bovine Gamma-Aminobutyric Acid Type A Receptor BDZ, alpha 1 site (GABARa1), GABRA1 (gene 780973) (UniProt P08219); assay: NVS_LGIC_bGABARa1: NovaScreen (NVS) Ligand-Gated Ion Channel Assay for bovine Gamma-Aminobutyric Acid Type A Receptor BDZ, alpha 1 site (GABARa1) (AID 2283321)
# In short: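 Bovine cortex membrane preparation, benzodiazepine site on GABA-A alpha1; specific radioligand displacement read after 0.75 h by filtration and scintillation. Screen at 25 uM, then singleton titrations up to 50 uM; DMSO baseline.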
# [8] = TOX21_TRB_BLA_Agonist_Followup_viability: Viability Assessment in the Tox21 Thyroid Hormone Receptor beta Agonism Beta-lactamase (BLA) Follow-Up Assay (AID 2283956)
# In short: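 Viability was read as CellTiter-Glo luminescence in the same wells as the TRb-bla agonist read-out. HEK293T GAL4-TRb LBD cells were treated for 18 h (37C, 5% CO2) at 11 concentrations in triplicate. Fits were bidirectional versus DMSO baseline.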
# [9] = target: bovine Estrogen Receptor (ER), ESR1 (gene 407238) (UniProt P49884); assay: NVS_NR_bER: NovaScreen (NVS) Nuclear Receptor Binding Assay for bovine Estrogen Receptor (ER) (AID 2283345);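 further: actives lower the bound radioligand count which means they displace the ER ligand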
# In short: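 Bovine uterine membranes; tritiated or iodinated radioligand; competitive displacement; 18 h; scintillation read; DMSO negative control; 25 uM duplicates, then concentration series for actives.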
# [10] = target: Estrogen receptor (Homo sapiens) (UniProt P03372); assay: NVS_NR_hER: NovaScreen (NVS) Nuclear Receptor Binding Assay for human Estrogen Receptor (ER) (AID 2283348)
# In short: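 Cell-free MCF7-derived ER preparation, specific radioligand displaced by test compound, read by scintillation counting 18 h post-dosing. Duplicate single-point 25 uM screen, then concentration-response confirmation; DMSO baseline.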
# [11] = TOX21_p53_BLA_p2_viability: Viability Assessment in the Tox21 HCT-116 p53 Agonism Beta-lactamase Assay, Phase 2 (AID 2283591);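 further: compound exposure lasted 16 h at 37 °C; actives lower the ATP signal meaning cytotoxicity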
# In short: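 Cytotoxicity readout: CellTiter-Glo ATP luminescence, 30 min at room temperature, after the beta-lactamase read. Cells were HCT116 exposed 16 h at 37C to compounds pin-transferred at 217-fold dilution from DMSO stocks.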
# [12] = target: Cellular tumor antigen p53 (Homo sapiens) (UniProt P04637); assay: TOX21_p53_BLA_p2_ratio: Tox21 HCT-116 p53 Agonism Beta-lactamase Assay, Ratio, Phase 2 (AID 2283592)
# In short: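 Plated HCT116 p53-bla cells (4000/well) received compound after 5 h, then 16 h at 37C/5% CO2. CCF4-AM added, 2 h RT. Ratio of 460 to 530 nm emission taken as the p53 reporter signal.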
# [13] = TOX21_p53_BLA_p3_viability: Viability Assessment in the Tox21 HCT-116 p53 Agonism Beta-lactamase Assay, Phase 3 (AID 2283593);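 further: cells exposed to compound for 16 h before reading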
# In short: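 Cellular ATP was quantified by CellTiter-Glo luminescence, read after 30 min at room temperature. Beforehand, HCT116 cells (4000/well) received compound 5 h post-seeding, 217-fold diluted from DMSO, then incubated 16 h at 37C.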
# [14] = target: Cellular tumor antigen p53 (Homo sapiens) (UniProt P04637); assay: TOX21_p53_BLA_p3_ratio: Tox21 HCT-116 p53 Agonism Beta-lactamase Assay, Ratio, Phase 3 (AID 2283596)
# In short: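 Cells were seeded at 4000/well, rested 5 h at 37C, then dosed with DMSO compound solutions (217-fold dilution) for 16 h. CCF4-AM substrate was loaded for 2 h at room temperature, and the 460/530 nm emission ratio was fitted for gain of signal versus DMSO.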
# [15] = TOX21_p53_BLA_p4_viability: Viability Assessment in the Tox21 HCT-116 p53 Agonism Beta-lactamase Assay, Phase 4 (AID 2283597);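 further: hits lower the luminescence signal meaning cytotoxicity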
# In short: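 Readout: ATP luminescence (CellTiter-Glo), measured 30 min after reagent addition at RT. The reagent followed a 2 h CCF4-AM incubation, and the cells had been exposed to compound for 16 h at 37C.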
# [16] = target: Cellular tumor antigen p53 (Homo sapiens) (UniProt P04637); assay: TOX21_p53_BLA_p5_ratio: Tox21 HCT-116 p53 Agonism Beta-lactamase Assay, Ratio, Phase 5 (AID 2283599)
# In short: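 Beta-lactamase reporter ratio (blue 460 nm over green 530 nm, 405 nm excitation) after 2 h CCF4-AM loading, in HCT-116 cells exposed 16 h at 37 C to compounds pinned at 217-fold dilution. Increases relative to DMSO baseline scored.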
# [17] = TOX21_p53_BLA_p5_viability: Viability Assessment in the Tox21 HCT-116 p53 Agonism Beta-lactamase Assay, Phase 5 (AID 2283600)
# In short: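 Workflow: seed 4000 cells per well, wait 5 h, add compounds (DMSO, 217-fold dilution), incubate 16 h, load CCF4-AM 2 h, add CellTiter-Glo, read luminescence after 30 min.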
# [18] = target: Cellular tumor antigen p53 (Homo sapiens) (UniProt P04637); assay: TOX21_p53_BLA_p4_ratio: Tox21 HCT-116 p53 Agonism Beta-lactamase Assay, Ratio, Phase 4 (AID 2283601)
# In short: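 Signal is the blue/green (460nm/530nm) ratio of cleaved versus uncleaved CCF4-AM substrate, read after 2 h substrate loading. Cells were HCT116 carrying the p53-responsive beta-lactamase reporter, dosed 16 h at 37C, 5% CO2; CellTiter-Glo measured in parallel.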
# [19] = target: rat Corticotropin Releasing Factor Receptor (CRF), Crhr1 (gene 58959) (UniProt P35353); assay: NVS_GPCR_rCRF: NovaScreen (NVS) G Protein-Coupled Receptor Assay for rat Corticotropin Releasing Factor Receptor (CRF) (AID 2283300)
# In short: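 Single-concentration (25 uM, duplicate) radioligand binding on rat cortical membrane preparations, counted by scintillation after 2 h. Activity scored as signal loss relative to DMSO negative control.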
# Sequence of Cellular tumor antigen p53 (Homo sapiens) (P04637 whole entry, looked up): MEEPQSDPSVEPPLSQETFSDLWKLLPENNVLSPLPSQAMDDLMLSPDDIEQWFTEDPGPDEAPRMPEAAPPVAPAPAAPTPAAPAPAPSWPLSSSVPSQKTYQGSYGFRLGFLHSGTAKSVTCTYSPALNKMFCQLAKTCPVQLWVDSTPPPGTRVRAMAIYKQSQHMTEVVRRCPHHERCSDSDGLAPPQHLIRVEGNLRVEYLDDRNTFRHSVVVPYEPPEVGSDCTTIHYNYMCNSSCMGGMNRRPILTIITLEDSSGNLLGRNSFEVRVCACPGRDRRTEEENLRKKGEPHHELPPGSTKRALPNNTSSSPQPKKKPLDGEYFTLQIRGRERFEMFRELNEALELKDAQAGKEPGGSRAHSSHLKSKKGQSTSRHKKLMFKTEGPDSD
# Sequence of bovine Estrogen Receptor (ER), ESR1 (gene 407238) (P49884 whole entry, looked up): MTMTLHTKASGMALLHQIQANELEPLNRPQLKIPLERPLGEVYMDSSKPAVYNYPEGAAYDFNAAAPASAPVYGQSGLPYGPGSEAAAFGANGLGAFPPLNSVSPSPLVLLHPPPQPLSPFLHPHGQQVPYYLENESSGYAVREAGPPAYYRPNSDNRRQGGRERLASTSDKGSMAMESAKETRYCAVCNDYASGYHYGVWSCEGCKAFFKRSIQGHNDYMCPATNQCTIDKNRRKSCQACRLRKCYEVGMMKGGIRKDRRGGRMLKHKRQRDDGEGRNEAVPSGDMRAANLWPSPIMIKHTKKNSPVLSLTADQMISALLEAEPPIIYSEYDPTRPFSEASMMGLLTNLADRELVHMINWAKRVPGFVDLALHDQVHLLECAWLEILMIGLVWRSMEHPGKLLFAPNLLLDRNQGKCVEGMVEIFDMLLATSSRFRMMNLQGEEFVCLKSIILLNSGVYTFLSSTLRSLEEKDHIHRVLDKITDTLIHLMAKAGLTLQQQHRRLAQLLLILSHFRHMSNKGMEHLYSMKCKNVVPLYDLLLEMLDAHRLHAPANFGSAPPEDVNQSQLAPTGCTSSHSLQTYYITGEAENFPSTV
# Sequence of Estrogen receptor (Homo sapiens) (P03372 whole entry, looked up): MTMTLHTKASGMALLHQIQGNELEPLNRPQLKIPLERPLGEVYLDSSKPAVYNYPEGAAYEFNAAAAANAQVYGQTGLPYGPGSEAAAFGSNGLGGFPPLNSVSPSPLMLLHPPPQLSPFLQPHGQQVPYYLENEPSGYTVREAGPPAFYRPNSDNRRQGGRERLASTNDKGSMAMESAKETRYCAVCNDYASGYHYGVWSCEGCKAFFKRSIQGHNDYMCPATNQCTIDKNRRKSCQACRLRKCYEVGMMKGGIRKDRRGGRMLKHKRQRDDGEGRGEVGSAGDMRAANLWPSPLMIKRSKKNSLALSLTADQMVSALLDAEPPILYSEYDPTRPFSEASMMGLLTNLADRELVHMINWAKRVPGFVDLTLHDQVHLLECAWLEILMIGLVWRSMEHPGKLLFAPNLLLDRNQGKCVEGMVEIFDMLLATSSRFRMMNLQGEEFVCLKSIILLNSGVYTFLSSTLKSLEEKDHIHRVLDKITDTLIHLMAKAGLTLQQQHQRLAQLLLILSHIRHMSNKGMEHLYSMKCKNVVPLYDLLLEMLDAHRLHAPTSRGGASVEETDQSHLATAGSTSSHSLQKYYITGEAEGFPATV
# Sequence of Norway rat Vesicular Monoamine Transporter (VMAT2), neurotransmitter transporter, Slc18a2 (gene 25549) (Q01827 whole entry, looked up): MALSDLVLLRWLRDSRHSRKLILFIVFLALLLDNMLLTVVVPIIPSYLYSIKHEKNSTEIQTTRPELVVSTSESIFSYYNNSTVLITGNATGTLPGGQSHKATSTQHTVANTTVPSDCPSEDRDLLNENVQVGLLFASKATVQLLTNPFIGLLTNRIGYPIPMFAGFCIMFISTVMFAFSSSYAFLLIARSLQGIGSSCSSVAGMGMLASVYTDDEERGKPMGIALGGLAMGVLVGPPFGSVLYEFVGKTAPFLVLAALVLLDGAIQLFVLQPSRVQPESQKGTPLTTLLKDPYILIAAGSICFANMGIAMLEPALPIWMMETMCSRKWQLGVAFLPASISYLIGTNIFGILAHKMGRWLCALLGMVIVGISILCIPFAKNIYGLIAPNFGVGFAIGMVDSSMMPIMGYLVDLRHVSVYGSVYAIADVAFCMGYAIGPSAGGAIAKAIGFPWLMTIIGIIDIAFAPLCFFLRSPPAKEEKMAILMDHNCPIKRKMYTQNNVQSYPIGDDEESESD
# Sequence of rat Acetylcholinesterase (AChE), Ache (gene 83817) (P37136 whole entry, looked up): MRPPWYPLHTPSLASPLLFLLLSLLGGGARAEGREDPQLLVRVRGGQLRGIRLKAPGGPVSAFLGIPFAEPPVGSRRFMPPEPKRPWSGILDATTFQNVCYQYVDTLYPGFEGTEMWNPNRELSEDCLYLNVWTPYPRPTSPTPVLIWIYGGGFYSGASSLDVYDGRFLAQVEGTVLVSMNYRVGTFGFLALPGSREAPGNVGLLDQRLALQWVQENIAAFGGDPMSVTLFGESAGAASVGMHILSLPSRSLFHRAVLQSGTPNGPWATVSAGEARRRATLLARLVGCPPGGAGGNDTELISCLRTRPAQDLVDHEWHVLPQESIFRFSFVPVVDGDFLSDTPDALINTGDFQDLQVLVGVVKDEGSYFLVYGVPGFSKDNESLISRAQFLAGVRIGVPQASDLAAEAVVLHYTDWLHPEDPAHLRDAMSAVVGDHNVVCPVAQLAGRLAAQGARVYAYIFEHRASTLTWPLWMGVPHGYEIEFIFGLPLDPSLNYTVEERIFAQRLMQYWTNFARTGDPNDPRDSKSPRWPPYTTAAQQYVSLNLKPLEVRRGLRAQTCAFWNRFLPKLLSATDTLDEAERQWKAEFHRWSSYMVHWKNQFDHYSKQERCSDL
# Sequence of human Protein Tyrosine Phosphatase Receptor Type C (PTPRC), PTPRC (gene 5788) (P08575 whole entry, looked up): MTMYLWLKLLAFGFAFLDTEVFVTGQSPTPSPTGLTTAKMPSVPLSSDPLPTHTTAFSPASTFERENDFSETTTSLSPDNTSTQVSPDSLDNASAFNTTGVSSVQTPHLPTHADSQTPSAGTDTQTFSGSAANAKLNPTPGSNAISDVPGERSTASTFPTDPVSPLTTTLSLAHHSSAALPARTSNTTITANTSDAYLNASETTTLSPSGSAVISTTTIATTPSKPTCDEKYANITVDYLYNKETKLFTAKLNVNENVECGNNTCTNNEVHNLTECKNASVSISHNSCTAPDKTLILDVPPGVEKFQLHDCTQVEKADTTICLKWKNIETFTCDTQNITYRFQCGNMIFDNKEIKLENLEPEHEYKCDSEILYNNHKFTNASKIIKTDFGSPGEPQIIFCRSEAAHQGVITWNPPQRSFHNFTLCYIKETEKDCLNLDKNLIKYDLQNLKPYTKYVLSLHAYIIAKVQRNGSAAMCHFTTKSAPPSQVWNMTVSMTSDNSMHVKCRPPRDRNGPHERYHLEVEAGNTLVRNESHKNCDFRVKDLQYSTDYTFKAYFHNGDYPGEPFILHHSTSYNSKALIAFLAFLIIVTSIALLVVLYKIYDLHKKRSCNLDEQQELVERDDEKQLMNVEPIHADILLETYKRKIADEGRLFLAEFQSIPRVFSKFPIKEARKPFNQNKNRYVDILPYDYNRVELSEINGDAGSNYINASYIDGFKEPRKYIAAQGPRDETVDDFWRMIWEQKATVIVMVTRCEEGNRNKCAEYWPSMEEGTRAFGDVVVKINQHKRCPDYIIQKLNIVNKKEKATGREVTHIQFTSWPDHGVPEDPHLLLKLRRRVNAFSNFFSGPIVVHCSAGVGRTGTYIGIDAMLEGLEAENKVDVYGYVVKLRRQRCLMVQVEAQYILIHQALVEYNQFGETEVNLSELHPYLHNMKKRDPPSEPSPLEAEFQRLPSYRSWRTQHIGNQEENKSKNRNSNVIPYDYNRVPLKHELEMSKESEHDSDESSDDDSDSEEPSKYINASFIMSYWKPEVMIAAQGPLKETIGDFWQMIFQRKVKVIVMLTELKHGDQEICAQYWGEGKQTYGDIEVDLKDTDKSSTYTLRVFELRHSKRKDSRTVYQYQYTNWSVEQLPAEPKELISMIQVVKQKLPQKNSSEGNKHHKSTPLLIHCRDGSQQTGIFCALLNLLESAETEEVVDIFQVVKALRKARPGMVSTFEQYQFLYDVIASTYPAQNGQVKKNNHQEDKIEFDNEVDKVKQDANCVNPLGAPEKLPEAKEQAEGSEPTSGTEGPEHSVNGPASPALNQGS
# Sequence of bovine Gamma-Aminobutyric Acid Type A Receptor BDZ, alpha 1 site (GABARa1), GABRA1 (gene 780973) (P08219 whole entry, looked up): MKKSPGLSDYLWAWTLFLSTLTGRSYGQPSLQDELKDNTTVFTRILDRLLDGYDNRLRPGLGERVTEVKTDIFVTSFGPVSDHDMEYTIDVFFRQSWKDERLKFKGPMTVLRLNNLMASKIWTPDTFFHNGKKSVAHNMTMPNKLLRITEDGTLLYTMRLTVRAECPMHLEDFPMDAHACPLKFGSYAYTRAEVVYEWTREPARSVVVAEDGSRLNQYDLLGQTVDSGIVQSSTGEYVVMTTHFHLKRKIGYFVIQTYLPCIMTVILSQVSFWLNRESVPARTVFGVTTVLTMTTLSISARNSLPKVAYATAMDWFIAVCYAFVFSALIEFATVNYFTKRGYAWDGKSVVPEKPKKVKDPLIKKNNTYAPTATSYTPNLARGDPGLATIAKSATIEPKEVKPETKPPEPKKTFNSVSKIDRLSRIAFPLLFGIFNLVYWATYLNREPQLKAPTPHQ
# Sequence of rat Corticotropin Releasing Factor Receptor (CRF), Crhr1 (gene 58959) (P35353 whole entry, looked up): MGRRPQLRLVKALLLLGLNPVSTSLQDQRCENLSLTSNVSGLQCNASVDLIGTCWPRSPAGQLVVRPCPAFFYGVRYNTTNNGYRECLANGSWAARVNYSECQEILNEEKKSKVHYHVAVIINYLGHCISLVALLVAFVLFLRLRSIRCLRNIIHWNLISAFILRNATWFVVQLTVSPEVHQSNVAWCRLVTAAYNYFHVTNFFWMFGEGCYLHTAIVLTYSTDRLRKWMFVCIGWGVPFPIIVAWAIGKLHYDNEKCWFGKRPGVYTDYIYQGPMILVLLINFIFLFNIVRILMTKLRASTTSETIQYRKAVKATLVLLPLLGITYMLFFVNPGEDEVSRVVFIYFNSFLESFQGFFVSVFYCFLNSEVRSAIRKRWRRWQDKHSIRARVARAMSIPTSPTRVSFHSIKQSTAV
structure (smiles),measurement,setting,value
Nc1ccc(N)c([N+](=O)[O-])c1,outcome,[1],inactive
ClC1=C(Cl)C(Cl)(Cl)C(Cl)=C1Cl,AC50,[2],10.9 µM (active)
Nc1ccc(Nc2ccccc2)cc1,AC50,[2],19.1 µM (active)
same,AC50,[3],39.6 µM (active)
same,AC50,[4],8.65 µM (active)
O=C(N[C@@H](c1ccccc1)[C@@H]1CCCCN1)c1cccc(C(F)(F)F)c1Cl,outcome,[5],inactive
c1ccc(Oc2ccccc2)cc1,outcome,[1],inactive
Nc1cccc(N)c1,outcome,[5],inactive
same,AC50,[6],4.33 µM (active)
NC(=Nc1ccccc1)Nc1ccccc1,AC50,[7],21.8 µM (active)
OCC(CO)(CBr)CBr,outcome,[4],inactive
COC(=O)c1ccc(C(=O)OC)cc1,outcome,[4],inactive
CC1=C(/C=C/C(C)=C/C=C/C(C)=C/C(=O)O)C(C)(C)CCC1,outcome,[8],inactive
[Hg+2].[I-].[I-],outcome,[9],inactive
same,outcome,[10],inactive
same,AC50,[11],35.4 µM (active)
same,AC50,[12],54.2 µM (active)
same,AC50,[13],70.1 µM (active)
same,AC50,[14],72.1 µM (active)
same,AC50,[15],18.4 µM (active)
same,AC50,[16],73.7 µM (active)
same,AC50,[17],57.5 µM (active)
same,AC50,[18],33 µM (active)
O=[N+]([O-])c1ccc(Oc2ccc(C(F)(F)F)cc2[N+](=O)[O-])cc1,outcome,[9],inactive
same,outcome,[11],inactive
same,outcome,[12],inactive
same,outcome,[13],inactive
same,outcome,[14],inactive
same,outcome,[16],inactive
same,outcome,[17],inactive
same,outcome,[18],inactive
O=C1OC2(c3ccccc31)c1cc(I)c(O)c(I)c1Oc1c2cc(I)c(O)c1I,AC50,[6],0.828 µM (active)
C=CC(=O)OCCCCO,outcome,[9],inactive
same,outcome,[10],inactive
OCCO,outcome,[19],inactive
CC(=O)[O][Pb]([c]1ccccc1)([c]1ccccc1)[c]1ccccc1,outcome,[9],inactive
same,AC50,[10],8.22 µM (active)
same,AC50,[11],0.458 µM (active)
same,AC50,[12],23.3 µM (active)
same,AC50,[13],4.03 µM (active)
same,AC50,[15],0.655 µM (active)
same,AC50,[16],32.7 µM (active)
same,AC50,[17],1.32 µM (active)
same,AC50,[18],32.5 µM (active)
O=C1c2ccccc2C(=O)c2c(Cl)cccc21,AC50,[6],3.72 µM (active)
same,outcome,[4],inactive
